Experimental findings from PubChem BioAssay (NCI) are described below.

Compounds without any hit were thinned out: in the full panel of roughly 83,000, 20% have a hit.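 48-hour exposure, single concentration, 96-well plates; percent growth endpoint where 0 means no net growth. Active: below 10.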 Values without a mark were called inactive. The source made the active and inactive calls.

Assay in all cases: NCI-60 one-dose screen, 48 h (100 = growth as untreated, 0 = no growth, -100 = all killed)
Experiment [1] deals with HCT-15 colon. The settings on record: 10 µM unless noted.
Experiment [2] concerns HT29 colon. The settings on record: 10 µM unless noted.
Experiment [3] concerns SNB-75 CNS. The settings on record: 10 µM unless noted.
Experiment [4] relates to SNB-19 CNS. The settings on record: 10 µM unless noted.
Experiment [5] deals with U251 CNS. The settings on record: 10 µM unless noted.
In experiment [6] the test system is PC-3 prostate. The settings on record: 10 µM unless noted.
In experiment [7] the test system is SK-MEL-5 melanoma. The settings on record: 10 µM unless noted.
Experiment [8] concerns UACC-62 melanoma. The settings on record: 10 µM.
The test system of experiment [9] is LOX IMVI melanoma. The settings on record: 10 µM unless noted.
In experiment [10] the test system is SK-MEL-2 melanoma. The settings on record: 10 µM unless noted.
Experiment [11] has as its system EKVX NSCLC. The settings on record: 10 µM unless noted.
Experiment [12] deals with SN12C renal. The settings on record: 10 µM unless noted.
Experiment [13] concerns UO-31 renal. The settings on record: 10 µM unless noted.
Experiment [14] deals with TK-10 renal. The settings on record: 10 µM.
Experiment [15] deals with CAKI-1 renal. The settings on record: 10 µM unless noted.
The test system of experiment [16] is A498 renal. The settings on record: 10 µM unless noted.
For experiment [17], the system named is HL-60(TB) leukemia. The settings on record: 10 µM unless noted.
For experiment [18], the system named is MOLT-4 leukemia. The settings on record: 10 µM unless noted.
Experiment [19] concerns SR leukemia. The settings on record: 10 µM unless noted.
For experiment [20], the system named is SK-MEL-28 melanoma. The settings on record: 10 µM.

For `CCC1(O)CC(OC2CC(N(C)C)C(OC3CC4OC5CC(=O)C(C)OC5OC4C(C)O3)C(C)O2)c2c(cc3c(c2O)C(=O)c2c(O)ccc(O)c2C3=O)C1C(=O)OC` (stereo not drawn), the growth in experiment [1] was -46.1% (active); in experiment [2], -36.4% (active); in experiment [3], -98% (active); in experiment [4], 0.801% (active); in experiment [5], -18.4% (active); in experiment [6] it was -63.5% (active). For the same molecule, the growth is -87.3% (active) in [7]; -72.5% (active) in experiment [8]; -22.7% (active) in experiment [9]; -54.8% (active) in experiment [10]; 1.67% (active) in [11]; 13.4% in [12]. The growth in [13] was -39.6% (active); in experiment [14], -28.7% (active); in experiment [15] it was -15.4% (active); in experiment [16] it was -71.4% (active); in [17] it was -41.6% (active); in experiment [18], -9.49% (active). In [19], the growth is -6.58% (active).
Turning to `CCC(=O)OC1CCn2c1nc1c2C(=O)C(C)=C(N2CC2)C1=O` (stereo not drawn), the growth in experiment [1] is 2.82% (active); in experiment [2], 7.71% (active); in [3], -87% (active); in [4], 1.12% (active); in experiment [5], -24.2% (active); in experiment [6], 8.58% (active). In addition, the growth is -98% (active) in experiment [7]; -67.8% (active) in experiment [8]; -75.7% (active) in experiment [9]; -42.1% (active) in [20]; -43.9% (active) in experiment [10]; 8.46% (active) in [11]. Moreover, the growth in experiment [12] is -43.9% (active); in experiment [13], -9.18% (active); in experiment [14] it was -5.86% (active); in experiment [15], -8.28% (active); in [16] it was -77.6% (active); in [17] it was 10.4%. The growth in experiment [18] was 70.5%; in experiment [19], 1.48% (active).
For the molecule `CC[C@@]1(O)C[C@H](OC2CC(N(C)C)C(OC3CC(O)C(OC4CCC(=O)C(C)O4)C(C)O3)C(C)O2)c2c(cc3c(c2O)C(=O)c2c(O)ccc(O)c2C3=O)[C@H]1C(=O)OC` (stereo partly drawn), the growth was -70.6% (active) in experiment [1]; -47.4% (active) in experiment [2]; -37.1% (active) in experiment [3]; 25.7% in experiment [4]; -38.3% (active) in [5]; -24.5% (active) in experiment [6]. The growth in experiment [7] was -24.9% (active); in experiment [8], -72.9% (active); in [9], -68.8% (active); in [10], -40.2% (active); in experiment [11], 17.6%; in experiment [12] it was 24.3%. Further, the growth was -57.2% (active) in [13]; 6.04% (active) in experiment [14]; -53.5% (active) in experiment [15]; -78.6% (active) in experiment [16]; -9.74% (active) in experiment [17]; 7.32% (active) in experiment [18]. The growth in experiment [19] was 1.06% (active).
With `Cc1cc(N=Nc2ccccc2C)ccc1N`, the growth in [1] is 84.9%; in experiment [2], 103%; in [3], 42.5%; in [4] it was 69.7%; in [5], 74.9%; in experiment [7] it was 79.3%. Moreover, the growth is 74% in experiment [8]; 71.5% in experiment [9]; 99.4% in [20]; 127% in [10]; 71.9% in experiment [11]; 28.9% in [12]. Moreover, the growth is 19.3% in experiment [13]; 124% in experiment [14]; 54.7% in experiment [15]; 8.96% (active) in experiment [17]; 29.3% in [18].
Turning to `CCCCCCCCCCCC1CCCC(C)N1` (stereo not drawn), the growth in experiment [1] is 27.7%; in experiment [2] it was 14.9%; in [3], 82%; in experiment [4] it was 93.2%; in [5], 59.6%; in experiment [6], 44.4%. Also, the growth in experiment [7] was 97%; in [8] it was 88.2%; in [9], 52.3%; in experiment [20], 96.7%; in experiment [10], -7.27% (active); in experiment [11] it was 91.2%. In addition, the growth is 75.3% in experiment [12]; 29% in experiment [13]; 86.6% in experiment [15]; 95.8% in experiment [16]; -45.8% (active) in experiment [17]; 14.1% in [18]. Besides, the growth in experiment [19] is -28% (active).
`O=C1c2ccccc2C(=O)C(Cl)C1Cl` (stereo not drawn): the growth in experiment [1] is -86.6% (active); in [2], 96.8%; in [3], 54%; in experiment [4] it was 69.5%; in experiment [5], 83%; in [6] it was 71.8%. In addition, the growth in experiment [7] was 86.3%; in experiment [8] it was 70.9%; in [20], 87.9%; in experiment [10], 111%; in experiment [11], -79.6% (active); in experiment [12], 71.4%. In addition, the growth in [13] is -98.5% (active); in experiment [14] it was -97.4% (active); in experiment [15] it was 64.5%; in [16], 133%; in experiment [17], -24.2% (active); in [18], -8.44% (active). For the same molecule, in experiment [19], the growth was 35.6%.
Take `CN1CCN(c2ccc([N+](=O)[O-])c3no[n+]([O-])c23)CC1`: the growth in [1] was -56.3% (active); in experiment [2], -51.8% (active); in experiment [3] it was -78.2% (active); in experiment [4], -30.5% (active); in experiment [5], -95.6% (active); in [6], -65.9% (active). In addition, the growth in [7] is -46.6% (active); in experiment [8], -58.8% (active); in experiment [9] it was -46.2% (active); in [20] it was 17.3%; in experiment [10] it was -80.5% (active); in experiment [11], -34.4% (active). For the same molecule, the growth in experiment [12] is -63.9% (active); in experiment [13], -48.4% (active); in [14] it was -95.4% (active); in [15] it was -75.2% (active); in [16], -34.8% (active); in [17], -42.4% (active). The growth in [18] is -46% (active).
In the case of `Oc1ccc(Cl)cc1Sc1cc(Cl)ccc1O`, in experiment [17], the growth was 81.8%.
